Laboratory results published in PubChem BioAssay AID588405 (Sanford-Burnham Center for Chemical Genomics, 2011).
About 6,200 (1.7%) of roughly 360,000 compounds were called active. The sample holds actives, similar compounds and a random draw of the others, so the mix is not that of the screen. Values without a mark were called inactive.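 Rule for the calls: active = inhibition of at least 50% at 20 µM; inactive = the rest.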

experiment: Peg3 promoter-driven luciferase inhibitors, primary screen, cell-based, HeLa, luciferase luminescence (AID 588405); details: HeLa PEG-Prom luciferase reporter, overnight, at 20 µM, stronger effect = higher value

Row | Structure (SMILES) | inhibition
1 | CC(C)CN1CCC1(C)C(=O)Nc1ccc(OC(F)F)cc1 (stereo not given) | 3.35%
2 | CCN(CC)S(=O)(=O)c1ccc(NC(=O)c2cccnc2Cl)c(NC(=O)c2cccnc2Cl)c1 | 104% (active)
3 | O=C(NC1CC1)C1=C[C@H](c2c[nH]c3ccccc23)C[C@H](OCc2ccc(CO)cc2)O1 | -8.53%
4 | COc1ccccc1Nc1ncnc2c1oc1ccccc12 | -388%
5 | CC1CN(S(=O)(=O)c2ccc(C(=O)Nc3sccc3C(N)=O)cc2)CC(C)O1 (stereo not given) | 32.5%
6 | O=C(NCc1ccc2c(c1)OCO2)c1cc([N+](=O)[O-])ccc1N1CCOCC1 | 17.4%
7 | CCOC(=O)C1=CC[C@@H](c2ccccc2)N(S(=O)(=O)c2ccc(C)cc2)[C@H]1c1ccc(CC)cc1 | 13%
8 | CC1(C)C2CCC1(C)C(OC(=O)c1ccc(O)cc1)C2 (stereo not given) | -14.1%
9 | O=C(CN1C(=O)NC2(CCOc3ccccc32)C1=O)Nc1cccc([N+](=O)[O-])c1 (stereo not given) | 10.4%
10 | CCCCC1S/C(=N/N=C/c2cccs2)NC1=O (stereo not given) | -0.95%
11 | COc1cc(SC)ccc1C(=O)Nc1nc(C)cs1 | 99.9% (active)
12 | Cn1c(=O)c2c(-c3cccc(Br)c3)c(C#N)c(N)nc2n(C)c1=O | 7.56%
13 | COc1ccccc1NC(=O)CCC(=O)N1CC(C)Oc2ccc(C)cc21 (stereo not given) | 14.5%
14 | O=C(NCCN1CCOCC1)c1ccc(/C=C2\Sc3ccccc3N(Cc3ccc(F)cc3)C2=O)cc1 | 66.6% (active)
15 | CC1CCCCC1NC(=O)/C(C#N)=C/C=C/c1ccccc1[N+](=O)[O-] (stereo not given) | 111% (active)
16 | O=C1NC(c2ccccc2)=NC1(Nc1ccccn1)C(F)(F)F (stereo not given) | -4.5%
17 | CCCNC(=O)C1(C)CCCN(C(=O)c2cccc(OC(C)=O)c2C)C1 (stereo not given) | -1.66%
18 | O=C(NCc1ccncc1)c1ccc(NS(=O)(=O)c2cccc([N+](=O)[O-])c2)cc1 | -13.3%
19 | COc1cc(CN2CCNC(=O)C2CC(=O)NCCc2ncccc2C)cc(OC)c1 (stereo not given) | -16.1%
20 | OC(c1ccc(Cl)c(F)c1)c1ncc(-c2ccccc2Cl)[nH]1 (stereo not given) | 17.5%

Row | Structure (SMILES) | inhibition
21 | NC(=O)C1CCN(C(=O)c2cc(S(=O)(=O)N3CCN(c4ccccc4)CC3)ccc2Cl)CC1 | 56.8% (active)
22 | Cc1ccc(OCC(=O)c2cc(C)n(Cc3ccco3)c2C)c([N+](=O)[O-])n1 | 55.6% (active)
23 | CCc1cccc(C)c1NC(=S)N(CCCN1CCN(C)CC1)Cc1cccs1 | 12%
24 | C#CCOc1ccc(/C=C2/C(=O)ON=C2C)cc1OCC | 27.9%
25 | O=C(Nc1cccc2ccccc12)c1onc2c1CCCC2 | -211%
26 | CNc1cncc(-c2cccc(C(=O)N3CCOCC3)c2)n1 | 2.98%
27 | COC(=O)c1ccc2nc(C3CCCCC3)c(Cc3cccc(F)c3)n2c1 | -20.6%
28 | CN(C)CCCNC(=O)/C=C/c1ccc(OCc2c(F)cccc2Cl)cc1 | 70.2% (active)
29 | CCN(CC)CCCNC(=O)c1ccc2c(=O)n(Cc3ccc4c(c3)OCO4)c(=S)[nH]c2c1 | 56.1% (active)
30 | Cn1c(Cc2csc(N)n2)nnc1SC/C=C/c1ccccc1 | -0.48%
31 | CC(=O)c1nn(-c2ccccc2)c(=Nc2ccccc2)cc1C | 1.9%
32 | CCCCc1ccc(S(=O)(=O)NC(=O)C2(C)CCN2C(=O)c2c(C)noc2C)cc1 (stereo not given) | -14.9%
33 | Cc1cc(Br)cn2c(Cc3ccccc3C(F)(F)F)c(C3CCCCC3)nc12 | 5.05%
34 | Fc1ccc(-c2ccc(NCCN3CCOCC3)nn2)cc1 | -96.4%
35 | CS(=O)(=O)N(CC(=O)N1CCCC1)Cc1ccccc1 | 3.29%
36 | O=C(C=CC(=O)Nc1ccc(F)cc1F)Nc1ccc(F)cc1F | 14.9%
37 | O=C(Nc1ccc(N2CCOCC2)cc1)c1cccc2c(-c3ccc(F)c(F)c3)coc12 | -8.12%
38 | O=C1C(Cl)=C(Oc2ccccc2)C(=O)c2ccccc21 | 104% (active)
39 | CSc1ccc(CN2CCC2(C)C(=O)Nc2ccc(C)c(O)c2)cc1 (stereo not given) | -4.73%
40 | CN1OC[C@@H]2CN(C(=O)C(C)(C)C)[C@H](c3ccc(-n4ccnc4)cc3)C[C@@H]21 | -4.85%

Row | Structure (SMILES) | inhibition
41 | COCCNc1ncnc2c1ncn2[C@H]1CN(CCN2CCOCC2)C[C@@H](CO)O1 | 0.57%
42 | COc1ccccc1Cc1c(-c2ccc(Cl)cc2)nc2ccc(Cl)cn12 | -200%
43 | Cc1cc(C)cc(NS(=O)(=O)Cc2ccccc2)c1 | -13.5%
44 | CNC(=O)C1CC(=O)N(Cc2ccc3c(c2)OCO3)C(=Nc2ccc(F)cc2)S1 (stereo not given) | -64.3%
45 | CCCCC[C@@H]1C=C(C(=O)OCC)[C@H](c2ccccc2)N1S(=O)(=O)c1ccc(C)cc1 | 12.8%
46 | CCCC(=O)N1CCC1(C)C(=O)NS(=O)(=O)c1ccc(Cl)cc1 (stereo not given) | 3.54%
47 | Cc1cc(Br)ccc1NC(=O)c1sc2ncn(CC(=O)N3CCN(c4ccccn4)CC3)c(=O)c2c1C | 1.76%
48 | O=C(CNC(=O)OCc1ccccc1)Oc1cc2oc(=O)cc(-c3ccccc3)c2cc1Cl | 11.5%
49 | O=C1N[C@@H](c2ccccc2)COC(=O)[C@H](Cc2ccc(F)cc2)C/C=C\C[C@@H]1CC(=O)N(CCO)Cc1ccccc1 | 24.9%
50 | CCC(=O)N1CCC(C)(C(=O)Nc2cc(OC)c(OC)c(OC)c2)C1 (stereo not given) | -5.88%
51 | COc1ccc(CCCNC(=O)C2Cc3c(-c4cccc(C(N)=O)c4)ccnc3O2)cc1 (stereo not given) | 14.7%
52 | COc1cc2[nH]c(=S)n(Cc3ccc(F)cc3)c(=O)c2cc1OC | 13.7%
53 | CC1(C(=O)NS(=O)(=O)c2ccccc2)CCN1C(=O)C/C=C/c1ccccc1 (stereo not given) | -9.64%
54 | CCCCCCCCCCOC(=O)Cn1c(COc2ccc(C)cc2)[n+](C)c2ccccc21 | 116% (active)
55 | COc1ccccc1-n1nnnc1S(=O)(=O)Cc1ccc(Cl)cc1 | 108% (active)
56 | COc1ccc(-c2nnc3n2CCCCC3)cc1 | 11.4%
57 | CSc1nnc(NC(=O)c2nc(S(=O)(=O)Cc3ccc(C)cc3)ncc2Cl)s1 | 103% (active)
58 | COC(=O)c1ccc(COc2ccc(/C=C/C(=O)c3ccc(OC)c(CSCC(=O)O)c3)cc2OC)cc1 | -5.11%
59 | CCOC(=O)c1ccn(S(=O)(=O)c2ccc(C)cc2)c1-c1ccccc1 | -0.12%
60 | COc1ccc(NC(=O)c2sc(=O)n(Cc3ccc(S(=O)(=O)N(C)C)cc3)c2C)cc1 | 2.16%
